Screens from PubChem.
Rows were chosen to be rich in hits. Some 15% of all compounds tested hit in one or more screens of this group.
HCV inhibitor = blocks hepatitis C virus; 3.4% of 340,000 active; Potency, µM (titrated, usually from 41.8 µM), usual class: inhibitors; Huh7.5.1 HCVcc-Cre infection, luciferase reporter, 44 h
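Luciferase read-out (15 sec integration) after a 15 min room-temperature substrate step quantifies HCVcc-Cre infection. Cells, 1,000 per well, had compound added 4 h post-plating, then virus at ~0.5 moi, and were cultured 44 h.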
Sm TGR inh = inhibitors of Schistosoma mansoni thioredoxin glutathione reductase; 3% of 360,000 active; purified TGR, DTNB reduction, TNB absorbance 405 nm; Q962Y6; AID 485364; Potency, µM (highest dose often 114 µM), actives largely listed as inhibitors; also: nearly all actives have a fitted effect of over 60% in size
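Kinetic colorimetric format: TGR-catalysed, NADPH-driven DTNB reduction monitored via TNB absorbance. Enzyme dispensed at 20 nM; compound exposure 15 min at room temperature before reaction start.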
SARS PLpro yeast = inhibitors of SARS-CoV papain-like protease in yeast | S. cerevisiae expressing SARS-CoV PLpro, growth rescue | Potency, µM (highest dose often 32.9 µM), usual class: activators | 0.19% of 330,000 active; calls by dose curve; also: nearly all actives have a fitted effect of over 55% in size
Pf growth 48h = inhibits P. falciparum growth in the first generation, 48 h. AID 504832. P. falciparum luciferase growth in erythrocytes, 48 h. Potency, µM (doses to about 28.7 µM), actives largely listed as inhibitors. 5.9% of 310,000 active
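A one-generation exposure of luciferase-tagged malaria parasites in RPMI 1640/Albumax erythrocyte culture, 37 C and 5% CO2. Inhibition is inferred from decreased luminescence after adding detection reagent.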
HCMV antiviral = blocks human cytomegalovirus replication; HFF cells, HCMV-luciferase reporter, 72 h; stronger effect = lower value; activity change, negative = inhibition, % at 57.5 µM; 4.5% of 410,000 active; AID 1259415; in the data active = activity change below about -60%; inconclusive = no clear call, values can overlap the other calls; inactive = above about -39%
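Cell-based, HFFs, 1000 cells/well, 16 h 37C; cpds in DMSO + HCMV-luc, MOI 1 PFU/cell; 72 h 37C; OneGlo luminescence after 5 min RT; norm. to buffer vs Salinomycin 10uM.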
Pf growth 96h = P. falciparum growth inhibition at 96 hour, primary screen for plastid delayed-death inhibitors. Potency, µM (top dose mostly 28.7 µM), usual class: inhibitors. 6.9% of 320,000 active. P. falciparum luciferase reporter growth, 96 h
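Delayed-death screen, second-generation endpoint: infected erythrocytes, 2% hematocrit, 0.05% parasitemia final; 96 hours at 37 C, 5% CO2; luciferase detection reagent; luminescence decrease equals reduced growth.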
Each line names hits and unclear results; the compound was inactive in the other large screens. Unless noted, calls follow the shape of the dose curve; as a rule, active = well fitted curve in the direction sought with a large enough effect; inconclusive = small, poorly fitted or top-dose-only effect, or another doubt; inactive = no such curve, though single readings can be large; an effect the other way counts as inactive or inconclusive.

Cc1ccccc1-n1c(-c2ccc(Cl)cc2)cnc1SCC(=O)NC1CCS(=O)(=O)C1 (centres undefined)	Pf growth 48h inconclusive, Pf growth 96h inconclusive
CCCCc1cc(=O)oc2cc(C)cc(OCC(=O)O)c12	none
CCCCOP(=O)(c1ccc(N(C)C)cc1)C(O)c1ccc(N(C)C)cc1 (centres undefined)	none
COCCN1C(=O)CN(S(C)(=O)=O)CC1(C)C(=O)Nc1c(C)cccc1C (centres undefined)	none (no result: HCV inhibitor, Sm TGR inh, SARS PLpro yeast, Pf growth 48h, Pf growth 96h)
CCOc1cc(C2CC(=O)NC(SCC)=C2C#N)ccc1O (centres undefined)	none (no result: Pf growth 48h)
O=C(OC(C(=O)NCc1ccc2c(c1)OCO2)c1ccncc1)c1ccc(Cl)nc1 (centres undefined)	none
Cc1cccc(-c2n[nH]c(=S)n2/N=C/C=C/c2ccco2)c1	Sm TGR inh 11µM
C=CCN1C(=O)/C(=C2/Sc3ccccc3N2CC)SC1=S	Pf growth 48h inconclusive
CCOC(=O)C1=CN(CC)S(=O)(=O)NC1c1ccccc1 (centres undefined)	HCMV antiviral -82.3 (no result: Sm TGR inh, Pf growth 48h, Pf growth 96h)
O=C(NC12CC3CC(CC(C3)C1)C2)c1ccc(S(=O)(=O)N2CCOCC2)cc1	Pf growth 96h inconclusive
Cc1nc2ccccn2c1C(=O)CSc1ccccc1Cl	HCV inhibitor inconclusive, Pf growth 48h inconclusive, HCMV antiviral -66, Pf growth 96h inconclusive
CC1CN(c2ccc([N+](=O)[O-])nc2)CC(C)O1 (centres undefined)	none
CC(=O)OCC1O[C@@H](O[C@@H]2C[C@H]3C(C)(C)[C@H](OC(C)=O)CC[C@]3(C)[C@H]3CC[C@]45C[C@]4(CC[C@H]5[C@@H](C)C[C@@H](O)[C@H](O)C(C)(C)O)[C@@]32C)[C@H](O)[C@@H](O)[C@@H]1O (some centres undefined)	Pf growth 48h 12µM, Pf growth 96h 5.9µM (no result: HCMV antiviral)
Cc1cc(=O)oc2c3c(cc(OCC(=O)N[C@@H](C)C(=O)O)c12)OC(C)(C)CC3	none
O=C(CSc1c2c(nc3cc(Cl)ccc13)CCCC2)NCc1ccco1	HCV inhibitor 11.2µM, Sm TGR inh 89.1µM
O=C1/C(=C\c2ccccc2)C2OCC=C3CN4CCC56c7ccccc7N1C5C2C3CC46 (centres undefined)	Pf growth 48h 2.33µM, Pf growth 96h 2.62µM
COC(=O)N1C(=O)[C@](c2ccccc2)(C(C)C)N1C(=O)OC	none
C/C(=N\NC(=O)c1cccc(N/N=C(\C)c2ccc([N+](=O)[O-])cc2)c1)c1ccc([N+](=O)[O-])cc1	Pf growth 48h 1.7µM, Pf growth 96h 4.1µM
CCCCOc1ccc(C(=O)Nc2ccncc2)cc1	HCV inhibitor 8.91µM, Pf growth 48h inconclusive, HCMV antiviral -76.0
Cc1ccc(Cn2c(N/N=C/c3ccncc3)nc3c2c(=O)n(C)c(=O)n3C)cc1	HCV inhibitor inconclusive, Pf growth 48h 10µM, Pf growth 96h 3.7µM
COc1ccc(C(=O)O)cc1NC(=S)NC(=O)c1ccc(-c2ccc(Cl)cc2)o1	Sm TGR inh 28.2µM, Pf growth 96h inconclusive
Cc1ccc(CNC(=O)C2CCN(S(=O)(=O)c3c(C)noc3/C=C/c3ccco3)CC2)cc1	Sm TGR inh 40µM, Pf growth 96h 6.6µM (no result: Pf growth 48h)
CC[C@]1(c2ccccc2)C(=O)N(C(=O)OC)N1C(=O)OC	Sm TGR inh 2.2µM
Cc1ccc(C(=O)Nc2cccc(O)c2)cc1S(=O)(=O)N1CCCCCC1	none
COc1ccc(-c2csc(NC(=O)c3c(C)noc3C)n2)cc1OC	none (no result: HCV inhibitor, Sm TGR inh, SARS PLpro yeast, Pf growth 48h, Pf growth 96h)
COc1ccc(-n2nc(C)c3c(C(F)(F)F)cc(-c4cccnc4)nc32)cc1	HCMV antiviral -73 (no result: HCV inhibitor, SARS PLpro yeast, Pf growth 48h, Pf growth 96h)
Fc1ccc(-c2ccnc3nc(N4CCOCC4)nn23)cc1	Pf growth 96h inconclusive
CCC(CC)NC(=O)/C=C/c1ccccc1Cl	HCV inhibitor inconclusive
Cc1ccc(-c2cc(-c3ccc(F)cc3)nc(N)c2C#N)o1	HCV inhibitor inconclusive, Sm TGR inh 5.62µM (no result: Pf growth 96h)
CCC(Cc1ccccc1)NCc1c(C(=O)O)c(C)n(Cc2ccccc2)c1C (centres undefined)	HCMV antiviral -74.2, Pf growth 96h inconclusive
O=C(CSc1c2c(nc3cc(Cl)ccc13)CCCC2)N1CCN(c2ccccc2)CC1	HCMV antiviral -78.0 (no result: HCV inhibitor, SARS PLpro yeast, Pf growth 48h, Pf growth 96h)
C/C(=C/c1oc2ccc(O)cc2c1[N+](=O)[O-])N(C)C	HCV inhibitor inconclusive, Pf growth 96h 14.7µM (no result: Pf growth 48h)
CCOc1cc(C=C2C(=O)NC(=O)NC2=O)ccc1OCC(=O)N1CCOCC1	Sm TGR inh inconclusive
CCOc1ccc(S(=O)(=O)N2CCC(C(=O)NCc3ccncc3)CC2)cc1C	none
CCCc1nc2ccc(NC(C)=O)cc2c(=O)n1Cc1cccc(Cl)c1	Pf growth 48h inconclusive
CC(OC(=O)CNC(=O)c1ccc2ccccc2c1)C(=O)N(C)C1CCCCC1 (centres undefined)	none
COc1ccc2[nH]c3c(c2c1)CCC/C3=N\N	HCV inhibitor inconclusive, Sm TGR inh 44.7µM
COc1ccc(C(CNC(=O)c2cccc(S(=O)(=O)Nc3ccccc3OC)c2)N2CCCC2)cc1 (centres undefined)	Pf growth 48h inconclusive, Pf growth 96h 13.1µM
COc1ccc(C(CNC(=O)c2cccc(S(=O)(=O)Nc3ccc(F)cc3)c2)N2CCCC2)cc1 (centres undefined)	none (no result: Sm TGR inh, SARS PLpro yeast, Pf growth 48h, Pf growth 96h)
COc1ccccc1-c1cc(C(F)(F)F)nc(S(=O)(=O)CCCC(=O)NC(C)C)n1	HCV inhibitor inconclusive
COc1cc2c(cc1OC)[C@@]13CCN4CC5=CCO[C@H]6CC(=O)N2[C@H]1[C@H]6[C@H]5C[C@H]43	HCV inhibitor inconclusive, Pf growth 96h inconclusive
CCCCNC(=O)CC1N=C2c3ccccc3N=C(SCC(=O)Nc3cccc(C)c3)N2C1=O (centres undefined)	Pf growth 48h 1.85µM, HCMV antiviral inconclusive, Pf growth 96h 2.62µM
O=C(Nc1cccnc1)C12CC3CC(CC(C3)C1)C2	HCMV antiviral -64
COc1ccc(/C=C/C2=NN(C)C(=O)CC2)cc1	none (no result: HCMV antiviral)
N/C(=N\OC(=O)c1ccc(F)cc1)c1ccc(Br)cc1	Pf growth 96h inconclusive
CCOC(=O)[C@]12CCC=C1N(Cc1cccc3ccccc13)C(=O)[C@H](CC(=O)NCCCOC)C2	none (no result: HCV inhibitor, Sm TGR inh, SARS PLpro yeast, Pf growth 48h, Pf growth 96h)
O=C(NC(Nc1nc2ccc([N+](=O)[O-])cc2s1)(C(F)(F)F)C(F)(F)F)c1ccccc1Cl	HCV inhibitor 0.56µM, Pf growth 48h 1.5µM, HCMV antiviral inconclusive, Pf growth 96h 0.93µM
CC12CCC(c3c(C(=O)N4CCOCC4)nn(-c4ccccc4)c31)C2(C)C (centres undefined)	Pf growth 48h inconclusive, Pf growth 96h 1.3µM
